Compound activity from PubChem.
GALK inh = qHTS Assay for Inhibitors of Human Galactokinase (GALK) | Purified GALK, Kinase-Glo residual ATP luminescence | Potency, µM (series often up to 57.5 µM), most hits filed as inhibitors | P51570 | 0.007% of 270,000 active | AID 1868, 2009
Target sequence (P51570 whole entry, looked up): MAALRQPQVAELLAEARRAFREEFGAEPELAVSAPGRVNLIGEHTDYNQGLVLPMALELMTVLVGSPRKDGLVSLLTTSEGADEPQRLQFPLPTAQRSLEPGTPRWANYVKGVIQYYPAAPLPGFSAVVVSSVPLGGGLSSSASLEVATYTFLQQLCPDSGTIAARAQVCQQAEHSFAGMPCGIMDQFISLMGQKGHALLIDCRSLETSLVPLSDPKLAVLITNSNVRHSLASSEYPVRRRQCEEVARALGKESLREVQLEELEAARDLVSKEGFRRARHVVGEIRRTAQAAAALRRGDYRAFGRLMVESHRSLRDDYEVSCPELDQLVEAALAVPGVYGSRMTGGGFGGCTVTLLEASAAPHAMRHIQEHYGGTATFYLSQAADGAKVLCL
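Galactose (100 uM) and ATP (35 uM) were turned over by 5 nM GALK for 1 h at RT. Kinase-Glo Plus then converted the remaining ATP into a luminescent signal.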
FBPA coupling cs = qHTS Assay for Inhibitors of Fructose-1,6-bisphosphate Aldolase from Giardia Lamblia: Coupling assay counterscreen; coupling enzyme system counterscreen, AmpLite Red fluorescence; activity change, negative = inhibition, % at 58.2 µM, hits read low; 0.67% of 290,000 active; AID 2472, 2010; in the data active means activity change below about -30%
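Compounds tested against the coupling enzymes alone at 57.5 uM final; readout was AmpLite Red fluorescence (525/598 nm) after 20 min at RT.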
Gal4-VP16 FLuc = VP16 counterscreen qHTS for inhibitors of ROR gamma transcriptional activity | Drosophila S2 Gal4-VP16 UAS-luciferase, luminescence, 20 h | Potency, µM (titrated, usually from 53.6 µM), usual class: inhibitors | 3.5% of 310,000 active;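 further: Gal4-VP16 expression switched on by copper sulfate through the metallothionein promoter; nearly all actives have a fitted effect of over 50% in size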
RORgamma inh = qHTS for inhibitors of ROR gamma transcriptional activity; Nuclear receptor ROR-gamma (Mus musculus), P51450; Drosophila S2 Gal4-RORgamma UAS-luciferase reporter, 20 h; Potency, µM (top dose mostly 53.6 µM), most hits filed as inhibitors; 5.4% of 310,000 active; AID 2551, 2010; further: nearly all actives have a fitted effect of over 60% in size
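A Gal4/UAS one-hybrid system in insect cells: metallothionein-promoter Gal4–ROR gamma fusion plus Photinus luciferase reporter. Copper sulfate 700 uM final, 20 hr ambient incubation, luminescent detection after 10 min with reagent.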
TrxR1 inh = qHTS Assay for Inhibitors of Mammalian Selenoprotein Thioredoxin Reductase 1 (TrxR1): qHTS; 1% of 390,000 active; Potency, µM (series often up to 114 µM), hits mostly inhibitors; recombinant rTrxR1, NADPH fluorescence consumption, selenite substrate; further: nearly all actives have a fitted effect of over 65% in size
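Rat TrxR1 (90 nM in the dispensed reagent) was pre-reduced with 400 uM NADPH for 5 min at room temperature, then incubated with compound for 15 min. After 400 uM selenite was added, NADPH fluorescence (Ex 340/Em 450 nm) was followed for 8 min.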
TrxR1 substrate = qHTS Assay for Substrates of Mammalian Selenoprotein Thioredoxin Reductase 1 (TrxR1): qHTS; purified TrxR1 substrate turnover, NADPH consumption readout; 0.01% of 390,000 active; Thioredoxin reductase 1, cytoplasmic (Rattus norvegicus), O89049; Potency, µM (titrated, usually from 114 µM); further: nearly all actives have a fitted effect of over 50% in size
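Rat TrxR1, dispensed at 90 nM, was prereduced with 400 uM NADPH (final) for 5 min at ~22 deg C, then incubated with compound 15 min before 400 uM selenite. A first-read NADPH fluorescence drop versus no-compound background flagged substrates.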
Numbers stand for hits; ! = not active in a repeat; [ ] = dose if it differs, or a comment. This is a sample that favours compounds with a hit; in the whole collection about 5.9% have one here. Unless noted, the call rests on the fitted dose curve; in most records, active means well fitted curve in the direction sought with a large enough effect; inconclusive means small, poorly fitted or top-dose-only effect, or another doubt; inactive means no such curve, though single readings can be large; an effect the other way counts as inactive or inconclusive.

Results for COc1ccccc1NC(=S)NC(=O)Cc1ccc(Cl)cc1 ?
GALK inh: inactive; FBPA coupling cs: inactive; Gal4-VP16 FLuc: 4.5µM; RORgamma inh: 7.1µM; TrxR1 inh: inactive; TrxR1 substrate: inactive

How did COCCn1c(-c2ccc(OC)cc2)cnc1SCC(=O)Nc1cccc2ccccc12 do in these assays?
GALK inh: inactive; FBPA coupling cs: inactive; Gal4-VP16 FLuc: inactive; RORgamma inh: 5µM; TrxR1 inh: inactive; TrxR1 substrate: inactive

How did Cc1ccc(SCC(=O)N2CCC(C(N)=O)CC2)cc1 do in these assays?
GALK inh: inactive; FBPA coupling cs: inactive; Gal4-VP16 FLuc: inactive[10 µM]; RORgamma inh: inactive; TrxR1 inh: inactive; TrxR1 substrate: inactive

What do the screens show for `CCN(CC)c1cc(Cl)c2nonc2c1N`?
GALK inh: inactive; FBPA coupling cs: inactive; Gal4-VP16 FLuc: inactive; RORgamma inh: inactive; TrxR1 inh: inactive[11.4 µM]; TrxR1 substrate: inactive[11.4 µM]

Results for Clc1ccc(-c2nnc(-c3ccco3)nc2N2CCCCC2)cc1 ?
GALK inh: inactive; FBPA coupling cs: inactive; Gal4-VP16 FLuc: inactive; RORgamma inh: inactive; TrxR1 inh: 6.3µM; TrxR1 substrate: inactive

Results for COc1ccc(NC(=S)c2ccccc2)cc1 ?
GALK inh: inactive; FBPA coupling cs: inactive; Gal4-VP16 FLuc: inactive; RORgamma inh: inactive; TrxR1 inh: inactive; TrxR1 substrate: inactive

What do the screens show for `COc1ccc(NC(=O)c2sc3nc(C)c(C(=O)Nc4ccc(C)cc4C)c(-c4ccc(Cl)cc4)c3c2N)cc1`?
TrxR1 inh: inactive; TrxR1 substrate: inactive

How did CC(C)C[C@@H](CC(=O)N[C@@H](CCCN)CC(=O)N[C@@H]1CCCC[C@H]1C(=O)N[C@H](CC(=O)N[C@@H](CCC(=O)O)CC(=O)O)CC(C)C)NC(=O)[C@@H]1CCCC[C@H]1N do in these assays?
FBPA coupling cs: inactive; Gal4-VP16 FLuc: inactive; RORgamma inh: inactive

Results for O=C(CCCSc1nc2ccccc2s1)NCc1ccco1 ?
GALK inh: inactive; FBPA coupling cs: inactive; Gal4-VP16 FLuc: 11µM; RORgamma inh: 14µM; TrxR1 inh: inactive; TrxR1 substrate: inactive

Results for NS(=O)(=O)c1ccc(-c2ccc(/C=C3\NC(=S)NC3=O)o2)cc1 ?
FBPA coupling cs: inactive; Gal4-VP16 FLuc: inactive; RORgamma inh: inactive; TrxR1 inh: 13µM; TrxR1 substrate: inactive

How did CCC(=O)OC1(C)C(=O)C=C2C=C(/C=C/COC)OC=C2C1=O (stereo not given) do in these assays?
FBPA coupling cs: inactive; Gal4-VP16 FLuc: inactive; RORgamma inh: inactive

Results for C/C(=N\NC(N)=S)c1ccccc1 ?
GALK inh: inactive; FBPA coupling cs: inactive; Gal4-VP16 FLuc: inactive; RORgamma inh: inactive; TrxR1 inh: inconclusive; TrxR1 substrate: inactive

Results for COC(=O)CCCC(=O)N1CCOCCN(C(=O)CCCC(=O)OC)CCOCC1 ?
GALK inh: inactive; FBPA coupling cs: inactive; Gal4-VP16 FLuc: inactive; RORgamma inh: inactive; TrxR1 inh: inactive; TrxR1 substrate: inactive

Results for CCCCN(CC)S(=O)(=O)c1ccc(C(=O)Nc2nnc(-c3cccs3)o2)cc1 ?
GALK inh: inactive; FBPA coupling cs: inactive; Gal4-VP16 FLuc: 0.13µM; RORgamma inh: 0.028µM; TrxR1 inh: inactive[11.4 µM]; TrxR1 substrate: inactive[11.4 µM]

Results for O=[N+]([O-])/C(C(=C(Cl)Cl)N1CCN(Cc2ccccc2)CC1)=C1\NCCN1Cc1ccc(Cl)nc1 ?
GALK inh: inactive; FBPA coupling cs: inactive; Gal4-VP16 FLuc: inactive; RORgamma inh: inactive; TrxR1 inh: inactive; TrxR1 substrate: inactive

What do the screens show for `O=C(CN1C(=O)C2(SCC(=O)N2c2ccccc2)c2ccccc21)Nc1ccccc1C(F)(F)F` (stereo not given)?
TrxR1 inh: inactive; TrxR1 substrate: inactive

Results for COc1cccc2c1C(=O)c1c(O)c3c(c(O)c1C2=O)C[C@@](O)(C(C)=O)C[C@@H]3O[C@H]1C[C@H](N)[C@H](O)[C@H](C)O1 ?
FBPA coupling cs: -52!; Gal4-VP16 FLuc: 6.3µM!; RORgamma inh: 2.5µM; TrxR1 inh: inactive; TrxR1 substrate: inactive

What do the screens show for `O=C(N/N=C/c1ccco1)C1(O)c2ccccc2-c2ccccc21`?
GALK inh: inactive; FBPA coupling cs: inactive; Gal4-VP16 FLuc: inactive; RORgamma inh: inconclusive; TrxR1 inh: inactive; TrxR1 substrate: inactive

What do the screens show for `COc1ccc(Cn2c(O)c(C=Nc3ccc(OC)cc3)c3ccccc3c2=O)cc1`?
GALK inh: inactive; FBPA coupling cs: inactive; Gal4-VP16 FLuc: inactive; RORgamma inh: inactive; TrxR1 inh: inactive; TrxR1 substrate: inactive

How did CC1CCN(C(=O)c2cc3c(ccc4ccccc43)o2)CC1 do in these assays?
GALK inh: inactive; Gal4-VP16 FLuc: 10µM; RORgamma inh: 4.5µM; TrxR1 inh: inactive; TrxR1 substrate: inactive

Results for O=C(CSc1nc(Cc2ccccc2)nc2ccccc12)c1ccc2c(c1)OCCO2 ?
GALK inh: inactive; FBPA coupling cs: inactive; Gal4-VP16 FLuc: inconclusive; RORgamma inh: 6.3µM; TrxR1 inh: inactive; TrxR1 substrate: inactive

Results for CCOC(=O)C1(CCc2ccccc2)CCN(Cc2nccn2CC)CC1 ?
GALK inh: inactive; FBPA coupling cs: inactive; Gal4-VP16 FLuc: 11µM; RORgamma inh: 7.1µM; TrxR1 inh: inactive; TrxR1 substrate: inactive

What do the screens show for `COC(=O)C1C=CC(OC2OC(COC(C)=O)C(OC(C)=O)C(OC(C)=O)C2OC(C)=O)n2c(=O)n(-c3ccccc3)c(=O)n21` (stereo not given)?
TrxR1 inh: 11µM; TrxR1 substrate: inactive

Results for CCC(c1nnnn1Cc1ccc2c(c1)OCO2)N1CCN(c2ccccc2)CC1 (stereo not given) ?
GALK inh: inactive; FBPA coupling cs: inactive; Gal4-VP16 FLuc: inactive; RORgamma inh: inactive; TrxR1 inh: inactive; TrxR1 substrate: inactive

Results for O=S(=O)(c1ccc(N2CCN(c3ccc(F)cc3)CC2)cc1)N1CCCC1 ?
GALK inh: inactive; FBPA coupling cs: inactive; Gal4-VP16 FLuc: inactive; RORgamma inh: inactive; TrxR1 inh: inactive; TrxR1 substrate: inactive

How did COc1ccc(CNS(=O)(=O)c2ccc3c(c2)CCN3C(=O)C2CC2)cc1 do in these assays?
GALK inh: inactive; FBPA coupling cs: inactive; Gal4-VP16 FLuc: 16µM; RORgamma inh: inactive; TrxR1 inh: inactive; TrxR1 substrate: inactive

Results for CCCC1C(=O)Nc2ccccc2N1C(=O)c1ccc(C(C)(C)C)cc1 (stereo not given) ?
GALK inh: inactive; FBPA coupling cs: inactive; Gal4-VP16 FLuc: inconclusive; RORgamma inh: inactive; TrxR1 inh: inactive; TrxR1 substrate: inactive
